Assay [1] concerns XIP peptide (Xip251-270) binding. Description: XIP fragment 251-270 binding compounds – biochemical, small-molecule microarray, fluorescence 635/667 nm, 0.1 µg/mL protein, primary screen (AID 1182). The conditions noted are these: fluorescent protein binding, 635 nm, higher = more signal, called active from +8 up or from −8 down.
Assay [2] concerns XIP peptide (Xip251-270). Description: compounds binding XIP fragment 251-270 – biochemical, small-molecule microarray, fluorescence 635/667 nm, 0.5 µg/mL protein, primary screen (AID 1183). The conditions noted are these: fluorescence 635 nm, higher = more signal.
Assay [3] can be described thus: blood-stage malaria parasite viability loss – strain 3D7, DAPI fluorescence, 100 nL, primary screen (AID 1184).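 Also: parasites grown inside human red blood cells in medium with human serum.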 The conditions noted are these: P. falciparum 3D7 growth, 3 d, higher = more signal.
Assay [4] addresses Homeobox protein Hox-A13 (Mus musculus) (UniProt Q62424). Description: disruptors of Hoxa13 oligonucleotide interaction – biochemical, fluorescence polarization, labeled oligonucleotide, primary screen (AID 1185). Particulars: Hoxa13:DNA binding, 15 min, higher = more signal, called active from +8 up or from −8 down. For orientation: Polarisation of emitted light reports the rotation of a fluorescent probe.

Assay [5] can be described thus: blockers of DNA damage checkpoint Chk1 activation – imaging, HeLa, hydroxyurea, phospho-Chk1 antibody, percent positive cells, primary screen (AID 1186). The conditions noted are these: hydroxyurea-induced phospho-Chk1 immunofluorescence imaging, higher = more signal.
Assay [6] in a line: blockers of DNA damage checkpoint Chk1 activation – imaging, HeLa, hydroxyurea, phospho-Chk1 nuclear intensity, primary screen (AID 1187). The conditions noted are these: hydroxyurea-induced phospho-Chk1 immunofluorescence imaging, higher = more signal.

For 26 compounds, composite z-score and z-score results are on record in PubChem BioAssay.

Active and inactive are the calls of the source. Unless noted, no rule for the calls is given here.

Sequence of Homeobox protein Hox-A13 (Mus musculus) (Q62424 whole entry, looked up): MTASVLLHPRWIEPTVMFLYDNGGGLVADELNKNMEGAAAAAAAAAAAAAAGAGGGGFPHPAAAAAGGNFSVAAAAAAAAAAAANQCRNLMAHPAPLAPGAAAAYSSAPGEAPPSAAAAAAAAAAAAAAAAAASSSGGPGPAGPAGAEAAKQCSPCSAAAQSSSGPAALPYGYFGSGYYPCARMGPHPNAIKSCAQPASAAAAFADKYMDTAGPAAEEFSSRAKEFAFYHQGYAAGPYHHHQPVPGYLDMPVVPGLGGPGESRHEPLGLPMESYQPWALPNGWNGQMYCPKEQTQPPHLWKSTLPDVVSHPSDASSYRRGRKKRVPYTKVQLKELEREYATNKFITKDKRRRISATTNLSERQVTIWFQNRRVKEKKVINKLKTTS

For the compound `COc1ccc([Si](C)(C)[C@H]2[C@H](CC(=O)N(CCO)Cc3ccccc3)O[C@@]3(C(=O)N(Cc4cccc(N5CCC5=O)c4)c4ccccc43)[C@@H]2C)cc1`, the composite z-score in assay [1] was 0.0163 (inactive); in assay [2], 0.281. The z-score was -2.84 in assay [3], -2.16 (inactive) in assay [4], -1.46 (inactive) in assay [5] and -1.2 (inactive) in assay [6].
As to `CC(C)(C)OC(=O)CC[C@@]1(C(=O)NCCN2CCOCC2)N=C(c2ccc(OCCCO)cc2)O[C@@H]1c1ccccc1`, the composite z-score is 1.38 (inactive) in assay [1] and 0.825 in assay [2]. Also, the z-score in assay [3] is 0.248; in assay [4], -4.84 (inactive); in assay [5], -0.396 (inactive); in assay [6] it was -0.395 (inactive).
As to `CC(=CC1CCCCC1)[C@@H](NC(=O)c1ccc(C(F)(F)F)cc1)c1ccc(-c2ccccc2)cc1`, the composite z-score was -0.138 (inactive) in assay [1] and -0.569 in assay [2]. The z-score was -0.0178 in assay [3], -1.48 (inactive) in assay [4], 0.191 (inactive) in assay [5] and 0.498 (inactive) in assay [6].
As for `CCCCCCc1nc(CCCc2cc3c(c(CCCCCC)n2)[Si](C(C)C)(C(C)C)OC3)cc2c1[Si](C(C)C)(C(C)C)OC2`, the composite z-score in assay [1] was -0.53 (inactive); in assay [2], -0.442. The z-score was -2.33 in assay [3], -5.85 (inactive) in assay [4], 0.28 (inactive) in assay [5] and 0.382 (inactive) in assay [6].
On to `CCCNC(=O)[C@@]1(c2ccc([N+](=O)[O-])cc2)CC(=O)N(CC23CC4CC(CC(C4)C2)C3)[C@@H]1c1ccc(CO)cc1`, for which the composite z-score in assay [1] is 0.462 (inactive); in assay [2], 0.424. Further, the z-score in assay [3] was 0.0816; in assay [4] it was -4.89 (inactive); in assay [5], -0.29 (inactive); in assay [6], -0.683 (inactive).
`CN1C(=O)C2C(C1=O)C1C=C(CCCO)C2C(c2cccs2)N1C` (stereo unspecified): the composite z-score was -0.119 (inactive) in assay [1] and -0.0427 in assay [2]. The z-score in assay [3] is 0.404; in assay [4] it was -9.72 (active); in assay [5] it was 0.207 (inactive); in assay [6] it was -0.0851 (inactive).
For `O=C/C=C/c1ccc(Cl)cc1`, the composite z-score in assay [1] was -1.5 (inactive); in assay [2], -0.314. The z-score was 0.364 in assay [3], 0.168 (inactive) in assay [4], -0.0674 (inactive) in assay [5] and -0.659 (inactive) in assay [6].
`O=C1N(CCS(=O)(=O)c2ccccc2)Cc2ccccc2C[C@]12N=C(c1ccc(OCCCO)cc1)O[C@@H]2c1ccccc1`: the composite z-score in assay [1] was 0.194 (inactive); in assay [2] it was 0.789. The z-score is -2.34 in assay [3], -2.61 (inactive) in assay [4], -0.719 (inactive) in assay [5] and -0.709 (inactive) in assay [6].
Consider `COCCOC(=O)N1C(=O)[C@@]2(c3cc(C#CCCO)ccc31)[C@H](C(=O)NC[C@H](O)c1ccccc1)[C@H]1C(=O)O[C@H](c3ccccc3)[C@H](c3ccccc3)N1[C@@H]2c1ccc(O)cc1`, for which the composite z-score in assay [1] was -0.246 (inactive); in assay [2], 0.692. The z-score in assay [3] was 0.363; in assay [4], -3.53 (inactive); in assay [5] it was -0.392 (inactive); in assay [6], -0.542 (inactive).
Turning to `COCCOC(=O)N1C(=O)[C@@]2(c3ccccc31)[C@H](C(=O)Nc1nc3ccccc3s1)[C@H]1C(=O)O[C@H](c3ccccc3)[C@H](c3ccccc3)N1[C@@H]2c1ccc(OCCO)cc1`, the composite z-score in assay [1] was 0.886 (inactive); in assay [2], 0.805. For the same compound, the z-score is -1.13 in assay [3], 0.34 (inactive) in assay [4], -0.178 (inactive) in assay [5] and -0.249 (inactive) in assay [6].
Regarding `[N-]=[N+]=NCc1ccccc1[C@@H]1OC(c2ccc(OCCCO)cc2)=N[C@]1(Cc1ccccc1)C(=O)N1CCCCC1`, the figures for the composite z-score in assay [1] and in assay [2] were 0.34 (inactive) and 0.654, respectively. In addition, the z-score in assay [3] is -2.23; in assay [4], -3.35 (inactive); in assay [5] it was -0.837 (inactive); in assay [6] it was -0.726 (inactive).
As for `Cc1ccc([C@H]2C(C(=O)O)=C[C@@H](C)N2S(=O)(=O)c2ccc(C)cc2)cc1`, the composite z-score in assay [1] was 1.78 (inactive); in assay [2] it was -0.43. Besides, the z-score was 0.159 in assay [3], -3.09 (inactive) in assay [4], 0.502 (inactive) in assay [5] and 0.176 (inactive) in assay [6].
With `[N-]=[N+]=Nc1ccccc1C[C@]1(C(=O)NCCN2CCOCC2)N=C(c2ccc(OCCCO)cc2)O[C@H]1c1ccccc1`, the composite z-score was 0.533 (inactive) in assay [1] and 0.902 in assay [2]. Moreover, the z-score in assay [3] is -2.37; in assay [4] it was -5.89 (inactive); in assay [5], 0.184 (inactive); in assay [6] it was 0.535 (inactive).
In the case of `COCCOC(=O)N1C(=O)[C@@]2(c3ccccc31)[C@H](C(=O)NC[C@H](O)c1ccccc1)[C@H]1C(=O)O[C@H](c3ccccc3)[C@H](c3ccccc3)N1[C@@H]2c1ccc(OCCO)cc1`, the composite z-score was 0.868 (inactive) in assay [1] and 0.645 in assay [2]. Besides, the z-score in assay [3] was -2.02; in assay [4], -4.33 (inactive); in assay [5], -0.293 (inactive); in assay [6], -0.262 (inactive).
As to `COCC(=C=CC[C@@H](O)c1ccc(CO)o1)CCO`, the composite z-score in assay [1] was 0.848 (inactive); in assay [2], 0.344. Also, the z-score is -1.61 in assay [3], -3.24 (inactive) in assay [4], -1 (inactive) in assay [5] and -0.68 (inactive) in assay [6].
`COc1ccc([Si](C)(C)[C@@H]2[C@@H](CC(=O)N(CCO)Cc3ccccc3)O[C@]3(C(=O)N(C)c4ccccc43)[C@H]2C)cc1`: the composite z-score was 1.74 (inactive) in assay [1] and 0.626 in assay [2]. The z-score is -1.55 in assay [3], -6.65 (inactive) in assay [4], -0.36 (inactive) in assay [5] and -1.47 (inactive) in assay [6].
As to `Cc1ccc(S[C@]2(C(=O)NC3CC3)CC(=O)N(Cc3ccccc3)[C@@H]2c2ccc(CO)cc2)cc1`, the composite z-score is 0.795 (inactive) in assay [1] and 0.327 in assay [2]. Moreover, the z-score in assay [3] is -0.308; in assay [4], -2.47 (inactive); in assay [5], 0.0616 (inactive); in assay [6], 0.0892 (inactive).
Regarding `NCCCCCCNC(=O)[C@H]1C[C@H]2C(=O)NCC(=O)N2[C@H]1c1cccc(OCCO)c1`, the composite z-score in assay [1] was 2.26 (inactive); in assay [2], 0.814. The z-score in assay [3] is 0.005; in assay [4], -2.07 (inactive); in assay [5] it was 0.234 (inactive); in assay [6] it was 0.495 (inactive).
Consider `[N-]=[N+]=NCc1ccccc1[C@H]1OC(c2ccc(OCCCO)cc2)=N[C@@]1(CCS(=O)(=O)c1ccccc1)C(=O)N1CCOCC1`, for which the composite z-score was 1.53 (inactive) in assay [1] and 0.768 in assay [2]. Also, the z-score in assay [3] is -2.22; in assay [4] it was -3.2 (inactive); in assay [5] it was -0.0312 (inactive); in assay [6], 0.246 (inactive).
Take `CCN(CC)c1ccc(N2CC=CC34O[C@@H]5/C=C\CCCOC(=O)C5[C@H]3C(=O)N(C(CO)C(C)C)[C@@H]4C2=O)cc1` (stereo partly specified): the composite z-score is 1.05 (inactive) in assay [1] and 0.559 in assay [2]. The z-score is 0.604 in assay [3], -6.07 (inactive) in assay [4], 0.169 (inactive) in assay [5] and -0.0477 (inactive) in assay [6].
On to `COCCOC(=O)N1C(=O)[C@@]2(c3cc(C#CCNC(N)=O)ccc31)[C@H](c1ccc(O)cc1)N1[C@H](c3ccccc3)[C@H](c3ccccc3)OC(=O)[C@H]1[C@@H]2C(=O)NC[C@H](O)c1ccccc1`, for which the composite z-score in assay [1] is 1.82 (inactive); in assay [2] it was 0.733. Besides, the z-score was -0.0916 in assay [3], -3.19 (inactive) in assay [4], -0.107 (inactive) in assay [5] and -0.369 (inactive) in assay [6].
For `CO[C@H]1O[C@H](CO)[C@@H](OC(=O)Nc2ccc(Oc3ccccc3)cc2)[C@H](OC(=O)Nc2ccccc2)[C@H]1OC(=O)Nc1ccccc1`, the results for the composite z-score in assay [1] and in assay [2] were 1.21 (inactive) and 0.916, respectively. Further, the z-score in assay [3] is -2.21; in assay [4], -1.38 (inactive); in assay [5], -0.444 (inactive); in assay [6], -0.307 (inactive).
On to `O=C(OCCF)C1=CCC(c2cccc(Cl)c2)O1` (stereo unspecified), for which the composite z-score in assay [1] was -0.131 (inactive); in assay [2], 0.0075. Besides, the z-score was 0.65 in assay [3], -0.701 (inactive) in assay [4], 0.0006 (inactive) in assay [5] and 0.215 (inactive) in assay [6].
With `C=CCNC(=O)[C@@H]1[C@H]2C(=O)O[C@H](c3ccccc3)[C@H](c3ccccc3)N2[C@H](c2ccccc2OCCO)[C@@]12C(=O)Nc1ccc(C#CC3=CCCCC3)cc12`, the results for the composite z-score in assay [1] and in assay [2] were 1.02 (inactive) and 0.691, respectively. The z-score in assay [3] was -2.17; in assay [4], 1.71 (inactive); in assay [5] it was 0.0372 (inactive); in assay [6], 0.464 (inactive).
Consider `CC(=O)NCCCC[C@@H]1NC(=O)[C@@H]2C[C@H](C(=O)NCCCCN(C)C)[C@H](c3ccc(O)cc3)N2C1=O`, for which the composite z-score in assay [1] is -0.308 (inactive); in assay [2], -0.208. The z-score in assay [3] was 0.101; in assay [4] it was -0.795 (inactive); in assay [5] it was -0.396 (inactive); in assay [6], -0.291 (inactive).
For the compound `COCCOC(=O)N1C(=O)[C@@]2(c3cc(C#CCC(C(=O)OC)C(=O)OC)ccc31)[C@H](C(=O)N1CCN(c3ncccn3)CC1)[C@H]1C(=O)O[C@H](c3ccccc3)[C@H](c3ccccc3)N1[C@@H]2c1ccc(OCCO)cc1`, the composite z-score in assay [1] is 0.262 (inactive); in assay [2] it was 0.698. Besides, the z-score is -2.22 in assay [3], 2.45 (inactive) in assay [4], -0.576 (inactive) in assay [5] and -0.833 (inactive) in assay [6].
